The values that follow come from PubChem BioAssay (NCATS).

Test [1] has as its target Mitogen-activated protein kinase 10 (Mus musculus) (UniProt Q61831). Kind of test: JNK3 AlphaScreen Assay (AID 530; active means well fitted curve in either direction with a large enough effect, not every such curve was filed as active;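 further: kinase came from lysate of stimulated human HepG2 cells; signal reports phosphorylation of biotinylated GST-cJun 1-79 at Ser73 with 10 µM ATP; series mostly up to about 57 µM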). The method, boiled down:
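JNK3 came from HepG2 lysates pre-activated with IL-1beta and TNF-alpha and phosphorylated biotinylated GST-cJun (1-79) at 10 uM ATP, pH 7.6, room temperature. Compounds were titrated. AlphaScreen signal used anti-phospho-cJun (Ser73) antibody.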
(Bead proximity is the source of the signal in Alpha formats.)

Test [2] has as its target Cytochrome P450 3A4 (Homo sapiens) (UniProt P08684). In words: qHTS Assay for Inhibitors and Substrates of Cytochrome P450 3A4 (AID 884). Further: potency means the concentration at half of the fitted maximal effect; nearly all actives have a fitted effect of over 50% in size. In a few lines:
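20 nM human CYP3A4 with 25 uM Luciferin-PPXE (at KM) in 200 mM KPO4, preincubated 10 min with compound; NADPH regeneration started a 60 min RT reaction. Luciferin detected by luminescence, normalized to 57 uM ketoconazole as full inhibition.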
For orientation: qHTS replaces the single test concentration by a dilution series.

The target is the same in test [3]. In words: qHTS Assay for Activators of Cytochrome P450 3A4 (AID 885). Further: nearly all actives have a fitted effect of over 65% in size. The method, boiled down:
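Human CYP3A4 (20 nM) with Luciferin-PPXE at 25 uM (its KM) in 200 mM KPO4; 10 min compound preincubation, then NADPH regeneration and 60 min reaction at RT. Luciferin read by luminescence; normalized to 57 uM ketoconazole full inhibition.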

Results filed as inconclusive are left out. Where a call stands in place of a potency, no number is given. Active and inactive are the calls of the source. Unless noted, the call rests on the fitted dose curve; in most records, active means well fitted curve in the direction sought with a large enough effect; inconclusive means small, poorly fitted or top-dose-only effect, or another doubt; inactive means no such curve, though single readings can be large; an effect the other way counts as inactive or inconclusive.

Cytochrome P450 3A4 (Homo sapiens), sequence (P08684 whole entry, looked up): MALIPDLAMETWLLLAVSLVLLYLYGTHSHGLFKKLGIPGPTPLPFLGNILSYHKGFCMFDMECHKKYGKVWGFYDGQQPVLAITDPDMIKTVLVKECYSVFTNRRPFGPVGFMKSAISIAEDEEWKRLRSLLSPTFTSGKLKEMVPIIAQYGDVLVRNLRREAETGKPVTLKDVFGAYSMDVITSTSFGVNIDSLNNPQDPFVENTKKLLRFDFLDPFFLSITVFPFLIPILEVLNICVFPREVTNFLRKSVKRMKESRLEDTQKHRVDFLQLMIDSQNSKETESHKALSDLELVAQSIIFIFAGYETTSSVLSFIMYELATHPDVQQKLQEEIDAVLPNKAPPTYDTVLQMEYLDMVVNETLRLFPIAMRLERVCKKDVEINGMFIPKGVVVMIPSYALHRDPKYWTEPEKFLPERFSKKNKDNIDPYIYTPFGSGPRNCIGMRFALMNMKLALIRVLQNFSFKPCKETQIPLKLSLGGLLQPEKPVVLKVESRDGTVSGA

Consider `CCCCCCN(C(=O)CCCCCN1C(=O)NC(c2cccc([N+](=O)[O-])c2)C(C(=O)OCc2ccccc2)=C1C)C(C(=O)NCCCC)c1ccc(OCC(=O)OC)c(C(=O)OC)c1` (stereo unspecified), for which the outcome in test [1] was inactive. Also, in test [2], the Potency is 3.16 µM (active). Moreover, the Potency entry in test [3] was “inactive”.
For the molecule `COC(=O)c1ccc(C(NC(=O)OCc2ccccc2)/C(=C/[C@@H](C)C(=O)NCCF)c2cccnc2)cc1` (stereo partly specified), the outcome in test [1] was inactive. Moreover, in test [2], the Potency was 6.31 µM (active). The Potency entry in test [3] was “inactive”.
In the case of `COC(=O)c1ccc(C(NC(=O)OCc2ccccc2)/C(=C/[C@@H](C)C(=O)NCc2ccc(S(C)(=O)=O)cc2)c2cccnc2)cc1` (stereo partly specified), the result in test [1] was inactive. Besides, the Potency in test [2] was 2 µM (active). For the same molecule, the Potency entry in test [3] was “inactive”.
Consider `COC(=O)[C@@H]1C[C@@]1(C)[C@@H](NC(=O)OCc1ccccc1)c1ccccc1`, for which the result in test [1] was inactive. Moreover, the Potency in test [2] is 25.1 µM (active). For the same molecule, the Potency result in test [3] was “inactive”.
Consider `COC(=O)[C@@]1(C)C=C[C@@H](Cc2ccccc2)N1C`, for which the outcome in test [1] was inactive. For the same molecule, in test [2], the Potency is 12.6 µM (active). Also, the Potency result in test [3] is “inactive”.
As for `COC(=O)c1ccc(C(NC(=O)OCc2ccccc2)/C(C)=C/[C@@H](C)C(=O)NCCN2CCOCC2)cc1` (stereo partly specified), the outcome in test [1] was inactive. Besides, the Potency in test [2] was 3.16 µM (active). Also, in test [3], the Potency entry is “inactive”.
On to `CN(C)C(=O)[C@@H]1C[C@H]1[C@@H](NC(=O)OCc1ccccc1)c1ccccc1`, for which, in test [1], the result was inactive. Further, the Potency in test [2] is 10 µM (active). Besides, the Potency entry in test [3] is “inactive”.
Turning to `C[C@@H]1C=C[C@](Cc2ccccc2)(C(=O)NCCN2CCOCC2)N1C(=O)c1ccccc1`, the molecule was classed as inactive in test [1]. Moreover, the Potency in test [2] was 5.01 µM (active). For the same molecule, the Potency entry in test [3] was “inactive”.
For the molecule `COC(=O)c1ccc(C(NC(=O)OCc2ccccc2)/C(F)=C/[C@@H](C)C(=O)NCCc2c[nH]c3ccc(OC)cc23)cc1` (stereo partly specified), in test [1], the molecule was classed as inactive. Further, in test [2], the Potency is 1.26 µM (active). Further, the Potency result in test [3] is “inactive”.
With `COC(=O)c1ccc(C(NC(=O)OCc2ccccc2)/C(=C/[C@@H](C)C(=O)NCC2CC2)c2cccnc2)cc1` (stereo partly specified), in test [1], the molecule was called inactive. The Potency in test [2] is 2 µM (active). Besides, in test [3], the Potency result is “inactive”.
Consider `COC(=O)N1CC=CC1(C)C(=O)NCc1cc(F)cc(C(F)(F)F)c1` (stereo unspecified), for which the molecule was classed as inactive in test [1]. Moreover, in test [2], the Potency was 15.8 µM (active). Moreover, the Potency result in test [3] was “inactive”.
Consider `CC(C)(C)[Si](OCC[C@@H]1C[C@@]1(C)[C@@H](NP(=O)(c1ccccc1)c1ccccc1)c1ccccc1)(c1ccccc1)c1ccccc1`, for which, in test [1], the outcome was inactive. Moreover, the Potency in test [2] was 12.6 µM (active). In addition, the Potency result in test [3] was “inactive”.
Turning to `CCCCCCN(C(=O)CCCCCN1C(=O)NC(C2CC2)C(C(=O)OCc2ccccc2)=C1C)C(C(=O)NCCCC)c1ccc(OCC(=O)OC)c(C(=O)OC)c1` (stereo unspecified), the molecule was classed as inactive in test [1]. For the same molecule, the Potency in test [2] is 3.98 µM (active). Further, in test [3], the Potency entry was “inactive”.
For `CC(=O)N1C2(C=CC1(C)C(=O)NCc1cc(F)cc(C(F)(F)F)c1)CCCCC2` (stereo unspecified), the outcome in test [1] was inactive. In addition, the Potency in test [2] is 10 µM (active). The Potency entry in test [3] was “inactive”.
Take `COC(=O)c1ccc(C(NC(=O)OCc2ccccc2)/C(F)=C/[C@@H](C)C(=O)NCc2cccnc2)cc1` (stereo partly specified): the outcome in test [1] was inactive. Moreover, the Potency in test [2] was 1.26 µM (active). For the same molecule, the Potency entry in test [3] is “inactive”.
Regarding `COC(=O)c1ccc(C(NC(=O)OCc2ccccc2)/C(=C/[C@@H](C)C(=O)N(C)Cc2ccccc2)c2cccnc2)cc1` (stereo partly specified), the call in test [1] was inactive. In addition, in test [2], the Potency is 2 µM (active). For the same molecule, the Potency result in test [3] is “inactive”.
In the case of `COC(=O)c1ccc(C(NC(=O)OCc2ccccc2)/C(F)=C/[C@@H](C)C(=O)NCc2cc(F)cc(F)c2)cc1` (stereo partly specified), in test [1], the molecule was classed as inactive. Further, the Potency in test [2] was 3.98 µM (active). For the same molecule, the Potency entry in test [3] was “inactive”.
For `COC(=O)c1ccc(C(NC(=O)OCc2ccccc2)/C(=C/[C@@H](C)C(=O)NCc2nc3ccccc3n2C)c2cccnc2)cc1` (stereo partly specified), the call in test [1] was inactive. Besides, the Potency in test [2] was 2 µM (active). Moreover, the Potency entry in test [3] is “inactive”.
Take `CCCCCCN(C(=O)CCCCCN1C(=O)NC(c2ccc(C3CCCCC3)cc2)C(C(=O)OCc2ccccc2)=C1C)C(C(=O)NCCCC)c1ccc(OCC(=O)OC)c(C(=O)OC)c1` (stereo unspecified): the call in test [1] was inactive. Besides, the Potency in test [2] was 2 µM (active). The Potency entry in test [3] is “inactive”.
As to `C/C(=C\[C@@H](NP(=O)(c1ccccc1)c1ccccc1)c1ccccc1)CO[Si](c1ccccc1)(c1ccccc1)C(C)(C)C`, the molecule was classed as inactive in test [1]. The Potency in test [2] is 2 µM (active). Besides, in test [3], the Potency result is “inactive”.
As to `CC1(C(=O)NCCN2CCOCC2)C=CC2(CCCCC2)N1C(=O)c1ccccc1` (stereo unspecified), in test [1], the outcome was inactive. The Potency in test [2] is 7.94 µM (active). Also, the Potency entry in test [3] is “inactive”.
As for `COC(=O)c1ccc(C(NC(=O)OCc2ccccc2)/C(I)=C/[C@@H](C)C(=O)NCc2ccc(OC)c(O)c2)cc1` (stereo partly specified), the molecule was classed as inactive in test [1]. For the same molecule, in test [2], the Potency is 3.16 µM (active). The Potency result in test [3] was “inactive”.
With `CC(=O)N1CC=CC1(C)C(=O)NCC1CC1` (stereo unspecified), the molecule was called inactive in test [1]. Also, the Potency result in test [3] is “inactive”.
Take `Cc1cc(CNC(=O)C(C)Cc2ccccc2)nn1C` (stereo unspecified): the molecule was called inactive in test [1]. For the same molecule, the Potency in test [2] was 10 µM (active). Moreover, in test [3], the Potency entry was “inactive”.
